For 17 compounds, Potency results are on record in PubChem BioAssay (Tox21).

Values joined by “and” are separate entries in the source; they are usually repeats but may differ in a detail not shown here. Equal entries are not always repeated. Records with an inconclusive call do not appear. Some compounds were tested as several samples or in several runs, with calls that do not always agree. Active and inactive are the calls of the source. Unless noted, the call rests on the fitted dose curve; in most records, active means well fitted curve in the direction sought with a large enough effect in the repeat runs; inconclusive means weak or mixed curves; inactive means no such curve, though single readings can be large; an effect the other way counts as inactive or inconclusive.

The target of assay [1] is Acetylcholinesterase (Homo sapiens) (UniProt P22303). Briefly: Acetylcholinesterase (AChE) small molecule antagonists: colormetric cell-based qHTS assay (AID 1347395; calls by dose curve; further: nearly all actives have a fitted effect of over 30% in size). Put shortly:
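Homogeneous whole-cell format. SH-SY5Y cells seeded overnight, dosed with compound (30 min, 37 C, 5% CO2), then given DTNB/acetylthiocholine cocktail for 90 min at 37 C; colorimetric signal.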
A general note: In qHTS, concentration-response curves come from the screen itself.

The target is the same in assay [2]. Briefly: Acetylcholinesterase (AChE) small molecule antagonists: enzyme-based qHTS assay (AID 1347397; calls by dose curve; further: nearly all actives have a fitted effect of over 55% in size). The following applies: Potency: AChE enzyme activity inhibition. In short, it runs like this:
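Colorimetric DTNB read-out of thiocholine released from acetylthiocholine by recombinant human AChE (50 mU/mL as dispensed). Compounds were preincubated 30 min at RT before substrate/DTNB addition, with a 10 min RT reaction.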

For assay [3] the target is unchanged. The experiment in a line: Acetylcholinesterase (AChE) small molecule antagonists: fluorescence cell-based qHTS assay (AID 1347398; calls by dose curve; further: nearly all actives have a fitted effect of over 50% in size). The following applies: Potency: AChE activity. Put shortly:
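SH-SY5Y, 2,000 cells/well, attached overnight; cmpd 30 min 37 C; acetylthiocholine/Thiolite Green cocktail 40 min RT; fluorescence Ex/Em 490/520 nm.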

For assay [4] the target is unchanged. The experiment in a line: Acetylcholinesterase (AChE) small molecule antagonists: enzyme-based qHTS assay with human liver microsomes (AID 1347399; calls by dose curve; further: nearly all actives have a fitted effect of over 60% in size). The following applies: Potency: qHTS inhibition. Put shortly: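 Recombinant human AChE (50 mU/mL in the enzyme mix) and human liver microsomes (0.25 mg/mL final) were preincubated with compound and NADPH (0.25 mg/mL final) for 30 min at 37 C. Acetylthiocholine/DTNB was then added; thiocholine was read colorimetrically after 10 min at room temperature.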

Assay [5] deals with Cytochrome P450 2D6 (Homo sapiens) (UniProt P10635). The experiment in a line: Cytochrome P450 Family 2 Subfamily D Member 6 (CYP2D6) small molecule antagonists: luciferase reporter qHTS assay (AID 1671196). Further: nearly all actives have a fitted effect of over 50% in size. In short, it runs like this: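 CYP2D6 activity was followed as luminescence from its luciferin product after a 1 h NADPH-driven reaction at room temperature. Enzyme-substrate mix and compound were pre-incubated for 10 min, and the signal was read 20 min after adding detection reagent.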

In assay [6] the target is Cytochrome P450 2C19 (Homo sapiens) (UniProt P33261). Briefly: Cytochrome P450 Family 2 Subfamily C Member 19 (CYP2C19) small molecule antagonists: luciferase reporter qHTS assay (AID 1671197). Further: nearly all actives have a fitted effect of over 65% in size. Put shortly: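 Compounds were tested on CYP2C19 activity via proluciferin conversion to luciferin. The 37C, 1 h reaction followed NADPH addition; detection reagent stopped it.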
(In general: A reporter such as luciferase makes a cellular process visible.)

For assay [7], the target named is Cytochrome P450 2C9 (Homo sapiens) (UniProt P11712). The experiment in a line: Cytochrome P450 Family 2 Subfamily C Member 9 (CYP2C9) small molecule antagonists: luciferase reporter qHTS assay (AID 1671198). Further: nearly all actives have a fitted effect of over 50% in size. In short, it runs like this: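 P450-Glo proluciferin substrate with CYP2C9 enzyme; 10 min RT preincubation, then NADPH regeneration 1 h at 37C; luciferin detection reagent 20 min RT, luminescence in relative luminescence units.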

The target in assay [8] is Cytochrome P450 1A2 (Homo sapiens) (UniProt P05177). The experiment in a line: Cytochrome P450 Family 1 Subfamily A Member 2 (CYP1A2) small molecule antagonists: luciferase reporter qHTS assay (AID 1671199). Further: nearly all actives have a fitted effect of over 50% in size. Put shortly:
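Luminescence from luciferin formed by CYP1A2 from a proluciferin substrate, read 20 min after detection reagent. Compound was pre-incubated 10 min with enzyme-substrate, and reaction started with NADPH regeneration solution for 1 h at room temperature; furafylline control.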

For assay [9], the target named is Voltage-gated inwardly rectifying potassium channel KCNH2 (Homo sapiens) (UniProt Q12809). Briefly: Human Ether-a-go-go-Related Gene (hERG) channel small molecule antagonists: fluorescence cell-based qHTS assay (AID 1671200). Further: nearly all actives have a fitted effect of over 50% in size. In short, it runs like this: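 Thallium served as the potassium surrogate; its influx into dye-loaded U2OS cells carrying the channel was measured by fluorescence over 2 min.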
For orientation: hERG is a cardiac potassium channel; its block is linked to QT prolongation.

Assay [10] has as its target Cytochrome P450 3A4 (Homo sapiens) (UniProt P08684). The experiment in a line: Cytochrome P450 Family 3 Subfamily A Member 4 (CYP3A4) small molecule antagonists: luciferase reporter qHTS assay (AID 1671201). Further: nearly all actives have a fitted effect of over 50% in size. Put shortly: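 Relative luminescence units after 20 min with luciferin detection reagent served as read-out. Beforehand, CYP3A4 turned over a proluciferin substrate for 1 h at room temperature with NADPH regeneration, following 10 min compound preincubation.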
Potency means the concentration at half of the fitted maximal effect.

Cytochrome P450 2C9 (Homo sapiens), sequence (P11712 whole entry, looked up): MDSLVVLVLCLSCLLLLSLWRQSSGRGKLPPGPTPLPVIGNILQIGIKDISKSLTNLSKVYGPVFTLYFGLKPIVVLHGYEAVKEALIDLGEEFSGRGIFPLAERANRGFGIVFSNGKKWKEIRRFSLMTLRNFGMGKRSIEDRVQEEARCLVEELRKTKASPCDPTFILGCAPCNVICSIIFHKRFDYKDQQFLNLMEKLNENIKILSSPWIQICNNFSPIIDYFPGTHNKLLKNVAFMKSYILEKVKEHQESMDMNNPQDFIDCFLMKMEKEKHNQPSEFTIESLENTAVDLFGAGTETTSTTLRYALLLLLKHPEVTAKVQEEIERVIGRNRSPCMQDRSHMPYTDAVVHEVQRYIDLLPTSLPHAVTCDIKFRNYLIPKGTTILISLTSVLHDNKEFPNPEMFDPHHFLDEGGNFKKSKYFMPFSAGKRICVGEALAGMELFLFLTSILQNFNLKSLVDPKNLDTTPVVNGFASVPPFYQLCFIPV
Acetylcholinesterase (Homo sapiens), sequence (P22303 whole entry, looked up): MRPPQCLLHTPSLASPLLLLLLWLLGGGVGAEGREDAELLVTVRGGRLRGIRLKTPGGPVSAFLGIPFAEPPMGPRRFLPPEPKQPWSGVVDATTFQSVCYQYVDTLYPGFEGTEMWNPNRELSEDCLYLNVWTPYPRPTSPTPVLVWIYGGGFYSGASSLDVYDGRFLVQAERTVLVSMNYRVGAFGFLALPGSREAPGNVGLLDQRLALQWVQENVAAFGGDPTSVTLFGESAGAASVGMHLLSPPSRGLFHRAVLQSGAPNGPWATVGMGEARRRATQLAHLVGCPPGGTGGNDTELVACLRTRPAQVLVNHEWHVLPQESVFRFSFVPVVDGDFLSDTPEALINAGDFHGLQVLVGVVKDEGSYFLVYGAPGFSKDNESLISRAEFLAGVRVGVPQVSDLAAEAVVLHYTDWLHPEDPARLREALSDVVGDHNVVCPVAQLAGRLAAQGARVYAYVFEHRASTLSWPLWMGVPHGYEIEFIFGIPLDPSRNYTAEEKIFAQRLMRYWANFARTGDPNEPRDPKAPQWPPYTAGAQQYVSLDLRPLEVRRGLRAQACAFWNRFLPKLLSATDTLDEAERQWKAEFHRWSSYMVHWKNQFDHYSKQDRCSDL
Cytochrome P450 1A2 (Homo sapiens), sequence (P05177 whole entry, looked up): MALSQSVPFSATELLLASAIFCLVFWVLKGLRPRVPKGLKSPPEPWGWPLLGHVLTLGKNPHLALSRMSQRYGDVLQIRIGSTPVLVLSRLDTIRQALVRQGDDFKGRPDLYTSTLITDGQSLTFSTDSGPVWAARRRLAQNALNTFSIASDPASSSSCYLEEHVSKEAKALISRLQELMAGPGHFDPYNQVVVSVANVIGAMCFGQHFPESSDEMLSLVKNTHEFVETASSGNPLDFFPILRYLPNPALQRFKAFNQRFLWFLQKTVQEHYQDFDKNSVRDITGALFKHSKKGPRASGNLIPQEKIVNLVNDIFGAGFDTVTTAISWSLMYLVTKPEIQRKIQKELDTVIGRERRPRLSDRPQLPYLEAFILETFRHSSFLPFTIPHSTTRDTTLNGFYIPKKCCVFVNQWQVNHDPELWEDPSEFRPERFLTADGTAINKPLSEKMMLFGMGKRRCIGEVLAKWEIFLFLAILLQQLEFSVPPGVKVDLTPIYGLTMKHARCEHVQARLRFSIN
Cytochrome P450 2C19 (Homo sapiens), sequence (P33261 whole entry, looked up): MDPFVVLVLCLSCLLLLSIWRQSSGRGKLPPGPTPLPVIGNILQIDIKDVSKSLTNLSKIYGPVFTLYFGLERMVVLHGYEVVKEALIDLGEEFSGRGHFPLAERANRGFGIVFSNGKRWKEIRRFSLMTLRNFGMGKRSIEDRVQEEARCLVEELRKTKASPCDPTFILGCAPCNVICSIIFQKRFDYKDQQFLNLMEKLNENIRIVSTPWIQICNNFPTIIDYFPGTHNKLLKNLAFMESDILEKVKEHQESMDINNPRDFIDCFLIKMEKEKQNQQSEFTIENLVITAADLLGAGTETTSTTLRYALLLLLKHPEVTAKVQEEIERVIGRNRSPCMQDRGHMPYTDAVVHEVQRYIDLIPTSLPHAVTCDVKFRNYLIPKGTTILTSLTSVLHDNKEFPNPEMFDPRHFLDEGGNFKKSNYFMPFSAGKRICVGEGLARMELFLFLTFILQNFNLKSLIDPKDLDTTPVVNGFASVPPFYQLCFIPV
Voltage-gated inwardly rectifying potassium channel KCNH2 (Homo sapiens), sequence (Q12809 whole entry, looked up): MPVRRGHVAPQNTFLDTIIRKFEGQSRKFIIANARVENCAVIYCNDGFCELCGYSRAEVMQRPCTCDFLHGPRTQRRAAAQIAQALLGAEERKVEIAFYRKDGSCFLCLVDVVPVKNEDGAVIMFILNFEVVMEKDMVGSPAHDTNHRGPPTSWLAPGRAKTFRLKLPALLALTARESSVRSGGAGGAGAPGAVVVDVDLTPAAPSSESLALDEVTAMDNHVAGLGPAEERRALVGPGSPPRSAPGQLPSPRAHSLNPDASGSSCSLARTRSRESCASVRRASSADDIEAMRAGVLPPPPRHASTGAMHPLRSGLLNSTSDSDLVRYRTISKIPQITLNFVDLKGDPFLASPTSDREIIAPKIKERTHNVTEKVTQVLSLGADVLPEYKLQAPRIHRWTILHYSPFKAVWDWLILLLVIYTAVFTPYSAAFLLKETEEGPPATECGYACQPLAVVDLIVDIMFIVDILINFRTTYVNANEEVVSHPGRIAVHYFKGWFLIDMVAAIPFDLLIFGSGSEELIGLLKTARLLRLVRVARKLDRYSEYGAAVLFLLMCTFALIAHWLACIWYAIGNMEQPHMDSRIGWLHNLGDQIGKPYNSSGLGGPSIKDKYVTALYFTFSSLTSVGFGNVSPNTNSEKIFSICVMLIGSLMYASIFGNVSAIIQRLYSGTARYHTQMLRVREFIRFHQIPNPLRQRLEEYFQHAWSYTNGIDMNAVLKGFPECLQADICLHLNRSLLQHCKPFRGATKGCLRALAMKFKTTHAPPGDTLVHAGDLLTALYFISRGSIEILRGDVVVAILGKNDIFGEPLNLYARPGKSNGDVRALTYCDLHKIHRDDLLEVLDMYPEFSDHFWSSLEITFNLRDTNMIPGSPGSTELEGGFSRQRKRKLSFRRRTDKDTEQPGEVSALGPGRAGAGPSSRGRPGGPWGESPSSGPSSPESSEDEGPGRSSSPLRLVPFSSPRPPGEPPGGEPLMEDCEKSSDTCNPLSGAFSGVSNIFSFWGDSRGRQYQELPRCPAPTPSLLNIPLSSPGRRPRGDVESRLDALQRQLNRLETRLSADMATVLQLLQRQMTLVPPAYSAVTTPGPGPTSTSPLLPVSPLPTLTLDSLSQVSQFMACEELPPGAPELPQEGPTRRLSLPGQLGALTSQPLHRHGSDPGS
Cytochrome P450 3A4 (Homo sapiens), sequence (P08684 whole entry, looked up): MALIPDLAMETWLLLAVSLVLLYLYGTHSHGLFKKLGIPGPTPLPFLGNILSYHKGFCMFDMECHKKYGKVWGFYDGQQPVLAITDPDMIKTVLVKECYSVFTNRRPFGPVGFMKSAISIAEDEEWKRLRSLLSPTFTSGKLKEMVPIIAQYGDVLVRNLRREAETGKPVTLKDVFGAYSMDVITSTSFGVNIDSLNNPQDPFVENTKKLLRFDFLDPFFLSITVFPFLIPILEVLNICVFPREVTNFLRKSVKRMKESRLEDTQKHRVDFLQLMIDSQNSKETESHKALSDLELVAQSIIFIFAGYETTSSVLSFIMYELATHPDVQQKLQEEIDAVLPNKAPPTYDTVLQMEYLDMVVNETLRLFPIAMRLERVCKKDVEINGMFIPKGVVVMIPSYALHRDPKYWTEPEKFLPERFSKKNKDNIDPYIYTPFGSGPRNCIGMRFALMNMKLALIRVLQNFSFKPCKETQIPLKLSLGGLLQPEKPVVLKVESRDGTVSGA
Cytochrome P450 2D6 (Homo sapiens), sequence (P10635 whole entry, looked up): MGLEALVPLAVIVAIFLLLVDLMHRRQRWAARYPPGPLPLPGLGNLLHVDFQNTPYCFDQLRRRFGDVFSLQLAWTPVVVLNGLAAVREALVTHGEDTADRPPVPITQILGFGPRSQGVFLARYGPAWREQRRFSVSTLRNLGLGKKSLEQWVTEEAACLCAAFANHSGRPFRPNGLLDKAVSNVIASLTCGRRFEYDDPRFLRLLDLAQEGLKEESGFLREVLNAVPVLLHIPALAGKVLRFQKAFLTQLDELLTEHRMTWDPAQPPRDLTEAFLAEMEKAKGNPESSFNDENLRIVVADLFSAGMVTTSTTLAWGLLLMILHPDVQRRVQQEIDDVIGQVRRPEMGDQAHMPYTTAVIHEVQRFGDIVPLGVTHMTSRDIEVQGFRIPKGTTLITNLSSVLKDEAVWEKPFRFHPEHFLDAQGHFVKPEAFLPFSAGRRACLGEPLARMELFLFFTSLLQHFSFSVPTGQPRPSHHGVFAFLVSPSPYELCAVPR

On to `COc1ccc(C=O)cc1`, for which the Potency entry in assay [1], in assay [2], in assay [3], in [4], in [5] and in assay [6] was “inactive” each time. Further, the Potency entry in assay [7], in [8], in [9] and in [10] was “inactive” in each case.

Take `NCc1cccnc1`: the Potency entry in assay [1], in [2], in assay [3], in assay [4], in [5] and in assay [7] was “inactive” each time. Also, the Potency result in assay [8], in assay [9] and in assay [10] was “inactive” in each case. In addition, the Potency in assay [6] is 28.3 µM (active) and inactive.

On to `O=[N+]([O-])c1ccc(O)c([N+](=O)[O-])c1`, for which the Potency result in [1], in assay [2], in [3], in assay [4], in assay [5] and in assay [6] was “inactive” each time. In addition, the Potency result in [8], in [9] and in assay [10] was “inactive” throughout. In addition, in assay [7], the Potency was 63.5 µM (active) and 39.9 µM (active).

In the case of `CCOP(=S)(OCC)O/N=C(\C#N)c1ccccc1`, the Potency in assay [1] was 63.3 µM (active) and 17.4 µM (active); in assay [2], 56.4 µM (active); in [3] it was 39.9 µM (active); in [4], 1.78 µM (active) and 1.55 µM (active); in assay [5], 35.6 µM (active); in assay [6] it was 224 nM (active) and 347 nM (active). In addition, the Potency in assay [7] is 2 µM (active) and 2.19 µM (active); in assay [8], 1.42 µM (active) and 1.23 µM (active). The Potency entry in [9] is “inactive”.

For the compound `COC(=O)c1sccc1S(=O)(=O)NC(=O)Nc1nc(C)nc(OC)n1`, the Potency entry in assay [1], in assay [2], in assay [3], in assay [4], in [5] and in [7] was “inactive” in each case. Also, the Potency result in assay [8], in [9] and in assay [10] was “inactive” throughout. For the same compound, in [6], the Potency was 81.3 µM (active).

In the case of `c1cc(OCC2CO2)ccc1Cc1ccc(OCC2CO2)cc1` (stereo unspecified), the Potency entry in assay [1], in assay [2], in [3], in assay [4] and in [9] was “inactive” each time. In addition, the Potency in assay [5] was 16 µM (active) and 28.3 µM (active); in assay [6] it was 8 µM (active) and 7.96 µM (active); in assay [7], 35.7 µM (active) and 28.3 µM (active); in [8], 71 µM (active).

`Cc1ccc2c(c1N)C(=O)c1ccccc1C2=O`: the Potency entry in assay [1], in [2], in assay [3], in assay [4], in [9] and in assay [10] was “inactive” each time. The Potency is 702 nM (active) and 5.64 µM (active) in assay [5]; 2.8 µM (active) and 5.03 µM (active) in assay [6]; 2.22 µM (active) and 3.99 µM (active) in assay [7]; 443 nM (active) and 633 nM (active) in [8].

As to `Cc1cccc(N)c1N`, the Potency result in [1], in assay [2], in [3], in [4] and in assay [9] was “inactive” each time. Further, the Potency in assay [5] is 61.2 µM (active) and 17.8 µM (active); in [6], 38.6 µM (active) and 35.6 µM (active); in assay [7] it was 34.4 µM (active) and 35.6 µM (active); in assay [8] it was 7.7 µM (active) and 14.2 µM (active); in assay [10] it was 3.86 µM (active) and 11.2 µM (active).

Turning to `CC(C)C(=O)OCC(C)(C)C(OC(=O)C(C)C)C(C)C` (stereo unspecified), the Potency entry in assay [1], in assay [2], in [3], in assay [4], in [6] and in assay [7] was “inactive” in each case. Also, the Potency entry in assay [8], in assay [9] and in [10] was “inactive” each time. In assay [5], the Potency was 32 µM (active) and inactive.

On to `O=C(NC(=O)c1c(F)cccc1F)Nc1ccc(Cl)cc1`, for which the Potency result in assay [1], in assay [2], in assay [3], in assay [4], in assay [5] and in [6] was “inactive” throughout. In addition, the Potency result in [7], in assay [9] and in assay [10] was “inactive” in each case. For the same compound, the Potency in assay [8] is 35.6 µM (active).

With `CCc1cccc(CC)c1N(COC)C(=O)CCl`, the Potency result in assay [1], in assay [2], in assay [3], in assay [4], in [5] and in assay [8] was “inactive” throughout. Besides, the Potency result in assay [9] was “inactive”. For the same compound, the Potency is 9.71 µM (active) and 71 µM (active) in assay [6]; 30.7 µM (active) and 39.9 µM (active) in [7].

Take `CC(C)N(C(=O)SCC(Cl)=C(Cl)Cl)C(C)C`: the Potency result in assay [1], in assay [2], in [3], in [4], in assay [5] and in [8] was “inactive” in each case. Besides, the Potency entry in [10] is “inactive”. Also, the Potency in assay [6] is 35.1 µM (active) and 5.03 µM (active); in assay [7] it was “inactive and 31.7 µM (active)”; in assay [9], 27.5 µM (active).

As for `O=S(=O)(Oc1ccc(Cl)cc1)c1ccc(Cl)cc1`, the Potency entry in [1], in [2], in [3], in assay [4] and in [10] was “inactive” each time. The Potency in assay [5] is 16.1 µM (active) and 28.3 µM (active); in assay [6] it was 114 nM (active) and 126 nM (active); in assay [7] it was 32.1 µM (active) and 25.2 µM (active); in assay [8], 2.87 µM (active) and 4.48 µM (active); in [9], 24.5 µM (active).

For `CN(C)C(=O)Nc1ccc(Cl)cc1`, the Potency result in assay [1], in [2], in [3], in assay [4], in [7] and in assay [9] was “inactive” throughout. Moreover, in assay [10], the Potency result is “inactive”. Besides, the Potency is 9.86 µM (active) in assay [5]; 7.83 µM (active) in [6]; 3.93 µM (active) and 3.99 µM (active) in [8].

`CCC(=O)O[C@H]1CC[C@H]2[C@@H]3CCC4=CC(=O)CC[C@]4(C)[C@H]3CC[C@]12C`: the Potency entry in assay [1], in assay [2], in assay [3], in [4], in assay [5] and in assay [8] was “inactive” each time. Moreover, the Potency result in assay [10] is “inactive”. In addition, the Potency in assay [6] is 17.8 µM (active) and inactive; in assay [7] it was 25.2 µM (active) and 30.9 µM (active); in assay [9], 34.7 µM (active).

As to `NNC(=S)NN`, the Potency entry in [1], in assay [2], in [3], in assay [4] and in [9] was “inactive” throughout. The Potency in assay [5] was 65 µM (active); in assay [6], 32.6 µM (active) and 39.9 µM (active); in assay [7] it was 65 µM (active); in assay [8], 41 µM (active) and 31.7 µM (active).

As to `Oc1ccc(-c2ccccc2)cc1`, the Potency entry in [1], in [2], in assay [3], in assay [4], in [9] and in assay [10] was “inactive” in each case. For the same compound, the Potency in [5] was 31.3 µM (active); in assay [6], 35.1 µM (active) and 35.6 µM (active); in [7] it was 39.4 µM (active); in assay [8], 11.1 µM (active) and 11.2 µM (active).
